Screens from PubChem.
KB-V1 cytotox: KB-V1 MDR subline cytotoxicity. KB-V1 MDR cells viability, CellTiter-Glo, 72 h. Potency, µM (doses to about 46.1 µM), most hits filed as cytotoxic. 400,000 tested, 3.4% active. AID 1347076; also: nearly all actives have a fitted effect of over 60% in size
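Cells of the MDR subline KB-V1 are plated, dosed with compound at multiple concentrations, and incubated 72 h at 37 degrees C; CellTiter-Glo is then added and luminescence read after 10 min.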
KB-3-1 cytotox: kills parental KB-3-1 adenocarcinoma cells; KB-3-1 viability, CellTiter-Glo ATP luminescence, 72 h; Potency, µM (top dose mostly 46.1 µM), usual class: cytotoxic; 400,000 tested, 1.4% active; also: nearly all actives have a fitted effect of over 60% in size
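Here the drug-naive KB-3-1 line serves as comparator for MDR sub-line selectivity; cells received compound titrations, 72 h at 37 °C, then CellTiter-Glo readout.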
SW480 rereplic: DNA re-replication induction in SW480 cells; SW480 DNA re-replication, Hoechst DNA content imaging, 48 h; Potency, µM (doses to about 46.1 µM), most hits filed as activators; 340,000 tested, 1.8% active; AID 624297; also: nearly all actives have a fitted effect of over 55% in size
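Readout is total intensity of Hoechst-stained nuclei, excited at 405 nm and collected at 500-530 nm. Compound treatment lasted 48 hr at 37 C in 5% CO2 before staining.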
HT1080NT lethal: kills 2HG-producing HT-1080-NT fibrosarcoma cells. HT-1080-NT fibrosarcoma viability, CellTiter-Glo ATP luminescence, 48 h. Potency, µM (titrated, usually from 46.1 µM), actives largely listed as cytotoxic. AID 686970. 360,000 tested, 1.6% active;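 also: NT is the 2HG producing partner of a matched IDH1 knockdown line; nearly all actives have a fitted effect of over 55% in size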
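Fibrosarcoma NT cells, 750 per well in 5% FBS RPMI, were exposed to compound for 48 hours. Viability: CellTiter-Glo luminescence.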
HT1080 IDH1KD tx: kills HT-1080 cells with IDH1 knockdown; HT-1080 IDH1 knockdown viability, ATP luminescence, 48 h; Potency, µM (doses to about 46.1 µM), most hits filed as cytotoxic; 360,000 tested, 2% active; AID 686971
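Viability of IDH1-knockdown HT-1080 fibrosarcoma cells was assessed by CellTiter-Glo after 48 h at 37 °C with titrated compound; concentration-effect curves were classified by fit quality and response size.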
MCF10A rereplic: DNA re-replication induction in MCF 10a cells; MCF 10A DNA re-replication, Hoechst nuclear intensity, 48 h; Potency, µM (top dose mostly 46.1 µM), hits mostly activators; 350,000 tested, 2.9% active; also: nearly all actives have a fitted effect of over 50% in size
Numbers stand for hits; n = inactive; u = inconclusive; x = no result shown; ! = not confirmed by another sample; [ ] = dose if it differs, or a comment. Hits are enriched below; roughly 8% of the tested compounds scored in any of these assays. Calls follow the shape of the dose curve; as a rule, active = well fitted curve in the direction sought with a large enough effect; inconclusive = small, poorly fitted or top-dose-only effect, or another doubt; inactive = no such curve, though single readings can be large; an effect the other way counts as inactive or inconclusive.

SMILES	KB-V1 cytotox	KB-3-1 cytotox	SW480 rereplic	HT1080NT lethal	HT1080 IDH1KD tx	MCF10A rereplic
O=C(CC1CCCCC1)c1c(O)c2ccccc2oc1=O	n	5.8µM	n	7.9µM	u	u
COC(=O)C1=C(c2cccc(OC)c2OC)C[C@@H]2CC[C@H]1N2C(=O)N1CCCC1	n	n	n	n	n	n
O=C1Nc2ccccc2/C1=C/c1cnc[nH]1	u	n	u	n	u	u
Cc1nn(Cc2ccccc2Cl)c(C)c1C(=O)NC1CCCc2ccccc21 (centres undefined)	n	n	n	n	n	u
S=P(NCCNP(=S)(N1CC1)N1CC1)(N1CC1)N1CC1	n	n	u	n	n	u
Cc1ccsc1C(=O)C1CCCN(Cc2c(C)nn(C(C)C)c2C)C1 (centres undefined)	n	n	n	n	n	n
Fc1ccc(C[n+]2c(-c3ccccc3)cc(-c3ccccc3)cc2-c2ccccc2)cc1	n	16µM	n	16µM	18µM	n
O=c1[nH]c(=O)n(Cc2ccc(F)cc2)c(O)c1C=NCCCO	n	n	n	n	n	n
ClCCN(CCCl)c1ccc(C=NNc2ncccn2)cc1	n	n	u	n	n	u
CCOC(=O)N(CC)c1ccc(C(O)(C(=O)OC)C(F)(F)F)cc1 (centres undefined)	n	n	n	n	n	n
COc1ccc2c(c1)/C(=C/c1cnc[nH]1)C(=O)N2	10.3µM	u	u	u	14.6µM!	u
O=C1CC(=O)N(Cc2ccccc2)C(=O)N1	n	n	n	n	n	n
O=C(c1cccc(Cl)c1)C1CCCN(Cc2cccc3cnccc23)C1 (centres undefined)	n	u	n	9.2µM	u	u
COc1ccc(-c2nnc(Nc3nc4c(OC)cccc4s3)o2)c(OC)c1	u	u	n	3.98µM	3.16µM	n
C=CCc1cc(OC)c2c(c1)OCO2	n	n	n	n	n	n
CC1=CC2/C=C(\C)CCC(O)C(O)/C=C/C(=O)C23C(=O)NC(CC(C)C)C3C1C (centres undefined)	u	4.6µM	18µM	12µM	7.3µM	u
O=C(O)c1ccccc1O	n	n	u	n	n	n
O=C(Nc1ccc(F)cc1)Oc1ccc[nH]c1=O	n	n	n	u	20.6µM	n
O=C(c1ccc(Cl)cc1)C1CCCN(Cc2ccc3c(c2)OCCO3)C1 (centres undefined)	n	n	n	n	n	u
COc1cc2c(c(OC)c1OC)-c1ccc(O)cc1C(NC(C)=O)CC2 (centres undefined)	u	u	0.058µM	u	u	0.058µM
COC(=O)C(O)(c1ccc(NC(=S)NC(=O)c2ccc(Cl)cc2Cl)cc1)C(F)(F)F (centres undefined)	18µM	u	n	n	n	u
COc1cc(C2c3cc4c(cc3CC3COC(=O)C32)OCO4)cc(OC)c1O (centres undefined)	u	n	0.16µM	u	u	u
Cc1c(C(=O)c2cccc3ccccc23)c2cccc3c2n1[C@H](CN1CCOCC1)CO3	u	u	u	15µM	9.2µM	u
CC(=O)OCC(=O)C1CCC2C3CC=C4CC(O)CCC4(C)C3CCC12C (centres undefined)	14.6µM	n	n	n	n	n
Cc1nc2ccccc2c(=O)n1/N=C/c1cc(Br)cc(Br)c1O	n	n	7.3µM	n	u	n
SMILES	KB-V1 cytotox	KB-3-1 cytotox	SW480 rereplic	HT1080NT lethal	HT1080 IDH1KD tx	MCF10A rereplic
Cc1ccccc1-c1ccc2n1Cc1cnnn1-c1ccccc1-2	n	n	n	n	n	u
COc1cc([C@@H]2c3cc4c(cc3[C@H](O)[C@H]3COC(=O)[C@H]23)OCO4)cc(OC)c1OC	0.26µM	0.1µM!	0.023µM	u	0.0065µM	0.021µM
O=c1[nH]c(=O)n(Cc2ccccc2)c(O)c1C=NCCN1CCNCC1	n	n	6.5µM	n	n	2.9µM
CN(C)C1(CNC(=O)Nc2ccc(Cl)c(Cl)c2)CCCCC1	n	n	u	21µM	u	n
COc1ccc(Sc2cnn(-c3ccccc3)c(=O)c2Cl)cc1	n	n	n	n	n	u
CC(C)CCCn1c(O)c(/C=C2/C=CC=N2)c(=O)[nH]c1=O	u	16µM	13µM	18µM	16µM	18µM
COC(=O)C1=C(c2ccc(F)cc2OCc2ccccc2)C[C@@H]2CC[C@H]1N2C(=O)NCCCOC(C)C	n	n	n	n	n	u
O=c1[nH]c(O)c(/C=C2\C=NN=C2c2ccccc2)c(=O)[nH]1	n	n	u	n	n	n
Cc1csc(NC(=O)C(Cl)c2ccccc2)n1 (centres undefined) (tested in a mixture with another compound)	n	n	n	n	n	n
Cc1ccc(-n2nc(C)c3c2NC(=O)CSC3c2ccc(O)cc2)cc1Cl (centres undefined)	n	23µM	x	x	x	x
CCN(CC)CCO	n	n	n	n	n	n
COc1ccc(C=C2C(=O)NC(=S)NC2=O)cc1OC	n	n	n	n	n	n
C[CH2][Hg][S]c1ccccc1C(=O)O	21µM	5.2µM	6µM	2.3µM	3.3µM	0.92µM
COc1ccccc1-n1c(-c2ccccc2F)nc2ccccc2c1=O	n	n	n	n	n	n
COc1ccc(-c2csc(Nc3ccc(S(N)(=O)=O)cc3)n2)cc1	n	u	u	u	18µM	10µM
CCOC(=O)C(O)(c1ccc(NC(=S)NC(=O)c2ccc(Cl)cc2Cl)c(C)c1)C(F)(F)F (centres undefined)	u	u	n	16µM	23µM	u
CCOC(=O)[C@]12Cc3cc(OC)ccc3[C@H]1N(C1CCCCC1)C(=O)c1cc(OC)ccc12	u	16µM	x	23µM	18µM	x
CCCCn1c(N)c(N(CC(C)C)C(=O)c2cc(Br)c(Br)s2)c(=O)[nH]c1=O	n	u	n	n	n	u
C/C(=N\NC(N)=S)C12CC3CC(CC(C3)C1)C2	n	n	25.9µM	5.01µM	6.31µM	7.31µM
O=C(CSc1ncnc2c1nnn2-c1ccc(F)cc1)NCC1CCCO1 (centres undefined)	n	n	u	n	n	u
CNCCCc1ccccc1	n	23.1µM	n	n	n	u
COc1c(C=C2C(=O)NC(=O)NC2=O)c(CCN(C)C(=O)c2ccccc2)cc2c1OCO2	n	n	n	n	n	u
C=CC1CN2CCC1CC2C(OC(=O)OCC)c1ccnc2ccc(OC)cc12 (centres undefined)	x	x	n	x	x	n
